M1 ag – agonists of human M1 muscarinic receptor; P11229; CHO-K1 hM1, Fluo-8 calcium fluorescence, agonist mode; 0% DMSO, 100% acetylcholine EC100; activation, % at 3 µM; hit rate 0.33% among 360,000; AID 588814;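 active = activation above the run's mean compound activation plus 3 SD, cut at about 16% in these data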;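 also: peak over basal fluorescence ratio within a 140 s kinetic read after compound addition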
Target sequence (P11229 whole entry, looked up): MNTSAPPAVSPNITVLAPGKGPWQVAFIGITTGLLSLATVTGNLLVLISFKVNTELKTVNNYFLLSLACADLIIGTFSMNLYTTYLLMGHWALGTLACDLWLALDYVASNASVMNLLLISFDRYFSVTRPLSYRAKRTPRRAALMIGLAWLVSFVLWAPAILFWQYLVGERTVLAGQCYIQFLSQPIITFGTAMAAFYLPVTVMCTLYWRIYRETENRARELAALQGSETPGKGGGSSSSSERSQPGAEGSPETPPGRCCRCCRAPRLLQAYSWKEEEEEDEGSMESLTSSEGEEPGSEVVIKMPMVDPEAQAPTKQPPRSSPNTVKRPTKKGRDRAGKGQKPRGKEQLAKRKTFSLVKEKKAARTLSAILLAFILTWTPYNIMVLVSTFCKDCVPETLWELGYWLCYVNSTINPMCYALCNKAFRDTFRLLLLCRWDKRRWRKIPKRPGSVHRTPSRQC
M1 PAM parental – M1 PAM counterscreen hit in parental CHO-K1 cells; AID 602247; activation, % at 3 µM; hit rate 0.02% among 360,000; ATP EC20, Fluo-8 calcium fluorescence; 0% at ATP EC20, 100% at ATP max;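 active = activation above the run cutoff, the mean activation of all test compounds plus 3 SD, cut at about 40% in these data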;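 also: peak over basal fluorescence ratio in a 140 s read after ATP addition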
CHO-K1 Ca antag – M1 antagonist counterscreen hit in parental CHO-K1 cells; inhibition, % at 3 µM; AID 602250; ATP-induced calcium, Fluo-8 fluorescence; hit rate 0.6% among 360,000;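 active = inhibition above a per-plate cutoff, the plate's mean sample inhibition plus 3 SD, cut at about 24% in these data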;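 also: 0% = DMSO plus EC80 ATP and 100% = DMSO alone without ATP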
CHRM1 PAM – positive allosteric modulators of human M1 muscarinic receptor | P11229 | CHO-K1 hM1, Fluo-8 calcium fluorescence, ACh EC20; 0% = ACh EC20, 100% = maximal ACh | activation, % at 3 µM | hit rate 0.088% among 360,000; in the data active = activation above about 19%, passing the limit was not always enough
M1 antag – human CHRM1 antagonism; hit rate 1.3% among 360,000; CHO-K1 hM1, Fluo-8 calcium fluorescence, ACh EC80 antagonist; inhibition, % at 3 µM; P11229;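 active = percent inhibition above its own plate's cutoff, namely the mean of that plate's compound wells plus 3 SD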;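 also: peak over basal fluorescence ratio during 140 s after agonist addition; 0% = ACh EC80 plus DMSO and 100% = DMSO alone without agonist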
M1 ag parental – counter-screen for M1 agonists: effect in parental CHO-K1 cells; Fluo-8 calcium fluorescence; scaled to maximal ATP response, vehicle zero; hit rate 0.48% among 360,000; activation, % at 3 µM; in the data active = activation above about 15%;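 also: untransfected CHO-K1 host cells lacking M1 receptor as counterscreen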
Starred values were filed as active, the others as inactive. The list is not random: actives were taken first. Their share in the collection is about 2.3%.

How did Cc1cc(S(=O)(=O)Nc2ccc(C(=O)NCc3ccncc3)cc2)ccc1F do in these assays?
M1 ag: -6; M1 PAM parental: 10; CHO-K1 Ca antag: -4; CHRM1 PAM: 3; M1 antag: -2; M1 ag parental: 1

Results for Cc1nn(-c2ccc(NC(=O)c3ccncc3)cc2)c(C)c1Cl ?
M1 ag: 2; M1 PAM parental: -5; CHO-K1 Ca antag: 9; CHRM1 PAM: -20; M1 antag: 32*; M1 ag parental: 13

What do the screens show for `CCOC(=O)C1=CCN(S(=O)(=O)c2ccccc2Cl)C1c1ccc(Cl)c(Cl)c1` (stereo not given)?
M1 ag: -6; M1 PAM parental: 7; CHO-K1 Ca antag: 8; CHRM1 PAM: -12; M1 antag: 14; M1 ag parental: 1

Results for COc1cccc(CNc2ccc3c(c2)CCC3)c1 ?
M1 ag: -2; M1 PAM parental: -6; CHO-K1 Ca antag: -13; CHRM1 PAM: -5; M1 antag: -17; M1 ag parental: 0

How did OC[C@H]1O[C@@H](c2nc3ccc(-c4nc(-c5ccc(Br)cc5)no4)cc3[nH]2)C[C@@H]1O do in these assays?
M1 ag: 16*; M1 PAM parental: 12; CHO-K1 Ca antag: -14; CHRM1 PAM: 23; M1 antag: -14; M1 ag parental: 1

What do the screens show for `Cc1ccc(-n2c(-c3cccnc3)n[nH]c2=S)c(C)c1`?
M1 ag: -2; M1 PAM parental: -6; CHO-K1 Ca antag: 26*; CHRM1 PAM: 7; M1 antag: 1; M1 ag parental: 0

Results for O=C(Nc1ccc(O)c(-c2nc3ccccc3s2)c1)C1=COCCO1 ?
M1 ag: -8; M1 PAM parental: 16; CHO-K1 Ca antag: -9; CHRM1 PAM: -22; M1 antag: 79*; M1 ag parental: 3

How did CCn1nc(C)c(CN2CCCC(C(=O)c3cccc(OC(C)C)c3)C2)c1C (stereo not given) do in these assays?
M1 ag: -11; M1 PAM parental: 10; CHO-K1 Ca antag: -2; CHRM1 PAM: -31; M1 antag: 95*; M1 ag parental: 6

What do the screens show for `COc1ccccc1CN(C)C[C@H]1OCc2cnnn2CCCC(=O)N([C@H](C)CO)C[C@@H]1C`?
M1 ag: 0; M1 PAM parental: -8; CHO-K1 Ca antag: 20; CHRM1 PAM: 10; M1 antag: -17; M1 ag parental: 0

Results for CC(C)(C)c1ccc(OCC(=O)N2CCCCCC2)c(Br)c1 ?
M1 ag: -4; M1 PAM parental: 2; CHO-K1 Ca antag: 11; CHRM1 PAM: 1; M1 antag: -3; M1 ag parental: 0

How did CC(O)(c1ccc(F)c(F)c1)c1nc(-c2ccoc2)cs1 (stereo not given) do in these assays?
M1 ag: -1; M1 PAM parental: 2; CHO-K1 Ca antag: 4; CHRM1 PAM: 13; M1 antag: -11; M1 ag parental: 0

What do the screens show for `CCN(CC)CC#CCC(O)(c1ccccc1)C1CCCC1` (stereo not given)?
M1 ag: -13; M1 PAM parental: 10; CHO-K1 Ca antag: -11; CHRM1 PAM: -35; M1 antag: 102*; M1 ag parental: 1

How did CCC1CCCCN1CCCNC(=O)CSc1nc2nc(C)c(Cc3ccccc3)c(C)n2n1 (stereo not given) do in these assays?
M1 ag: -13; M1 PAM parental: 21; CHO-K1 Ca antag: -5; CHRM1 PAM: -28; M1 antag: 25*; M1 ag parental: 0

Results for Cn1c(-c2ccc3c(c2)OCO3)cnc1NCc1cccc(O)c1 ?
M1 ag: -16; M1 PAM parental: -5; CHO-K1 Ca antag: -3; CHRM1 PAM: -35; M1 antag: 29*; M1 ag parental: 0

Results for CCCCOc1ccc(C(O)(CCC)CCN2CCOCC2)cc1 (stereo not given) ?
M1 ag: -7; M1 PAM parental: 19; CHO-K1 Ca antag: -1; CHRM1 PAM: -17; M1 antag: 3; M1 ag parental: 4

Results for Cn1c(=O)[nH]c(=O)c2c1nc(CN1CCN(c3cccc(Cl)c3)CC1)n2CCc1ccccc1 ?
M1 ag: 1; M1 PAM parental: 18; CHO-K1 Ca antag: -22; CHRM1 PAM: 14; M1 antag: -17; M1 ag parental: 0

What do the screens show for `CCOC(=O)c1ccc(NC(=O)C2CCCN(S(=O)(=O)c3ccc(F)cc3)C2)cc1` (stereo not given)?
M1 ag: 2; M1 PAM parental: -1; CHO-K1 Ca antag: 6; CHRM1 PAM: -17; M1 antag: 48*; M1 ag parental: 10
